# A selection: hits, their analogues and other compounds. The true share with any hit is near 7.9%.
# FMDV antiviral – antivirals against foot and mouth disease virus. FMDV antiviral cell-based qHTS. Potency, µM (titrated, usually from 57.9 µM), for inactives: at the highest dose activity change, negative = inhibition, most hits filed as inhibitors. 410,000 tested, 1.2% active. AID 1159524; calls by dose curve; tested in HEK293T cells; note: read-out not given here; potency is the fitted concentration of half-maximal effect; nearly all actives have a fitted effect of over 45% in size
# HCMV inh – blocks human cytomegalovirus replication; AID 1259415; 410,000 tested, 4.5% active; activity change, negative = inhibition, % at 57.5 µM; HFF cells, HCMV-luciferase reporter, 72 h; active compounds read low; in the data active = activity change below about -60%; inconclusive = no clear call, values can overlap the other calls; inactive = above about -39%
#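 HFF cells seeded 16 h at 37C, treated with compounds, infected with luciferase-reporter HCMV at MOI 1 PFU/cell; luciferase read at 72 h post infection, normalized to buffer-only and Salinomycin controls.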
# Marburg entry inh – inhibitors of Marburg virus binding or cell entry; Marburg virus pseudotyped entry inhibition, cell reporter; Potency, µM (series often up to 37.8 µM), for inactives: at the top dose activity change, negative = inhibition, hits mostly inhibitors; 300,000 tested, 1.8% active; calls by dose curve; tested in HEK293 cells; note: potency is the fitted concentration of half-maximal effect
# LASV entry inh – inhibitors of Lassa virus binding or cell entry | Lassa virus pseudotype entry inhibition, cell reporter | Potency, µM (top dose mostly 37.9 µM), for inactives: at the top dose activity change, negative = inhibition, actives largely listed as inhibitors | AID 540256 | 300,000 tested, 1.2% active; calls by dose curve; tested in HEK293 cells; note: potency is the fitted concentration of half-maximal effect; nearly all actives have a fitted effect of over 50% in size
# HCV inh – inhibitors of hepatitis C virus infection; Huh7.5.1 HCVcc-Cre infection, luciferase reporter, 44 h; Potency, µM (series often up to 41.8 µM), without a hit: at the highest dose activity change, negative = inhibition, most hits filed as inhibitors; 340,000 tested, 3.4% active; AID 651820; active = well fitted inhibition curve with a large enough effect; inconclusive = small, poorly fitted or top-dose-only effect, or another doubt; inactive = no such curve, though single readings can be large or run the other way; note: potency is the fitted concentration of half-maximal effect
#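 Compounds are dispensed onto cells plated 4 h earlier at 1,000 per well, with HCVcc-Cre virus (about 0.5 moi) added next. Following 44 h of culture, luminescent signal is measured for 15 sec after 15 min with substrate at room temperature.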
# * = called active by the depositor; ? = inconclusive; nt = not tested or not shown; [ ] = remark or other dose. % is set by controls: 0 for no effect and ±100 for the full control effect.
SMILES,FMDV antiviral,HCMV inh,Marburg entry inh,LASV entry inh,HCV inh
CC(C)c1ccc(NC(=O)N2CCc3nc(NCc4cccc(Oc5ccccc5)c4)ncc3C2)cc1,-34.3%,-86.6*,nt,nt,nt
CCCCCCC(=O)Nc1ccc(Cl)cn1,50.0%,-15.3,15.6%,1.3%,7.7%
COc1ccc(CN(C(=O)/C=C/C(=O)c2ccc(OC)cc2O)C(C(=O)NC2CCCCC2)c2ccncc2)cc1 (centres undefined),1.8%,-84.3*,?,?,-25.3%
COc1ccc(C(=O)Nc2ccc3c(c2)OCCO3)cc1,nt,60.6,6.51µM*,5.17µM*,-3.5%
CCn1c(/C(C#N)=N/O)nc2ccccc21,0.0%,-5.7,-5.0%,1.1%,11.7%
CCCCC(=O)NC(c1ccc(N(CC)CC)cc1)c1ccc2cccnc2c1O (centres undefined),-2.2%,-95.7*,?,?,1.41µM*
COc1ccccc1N1CCN(C(=O)c2ccc3c(c2)CCN3S(=O)(=O)c2ccccc2)CC1,?,?,?,-26.5%[46.1 µM],12.6µM*
COc1ccccc1-c1sc2ccccc2c1-c1ccc(O)cc1,-13.1%,-21.4,nt,nt,5.62µM*
CO[C@H]1[C@H](NC(=O)c2cccs2)c2ccccc2C12CCN(Cc1cccn1-c1ccccn1)CC2,-15.2%,nt,nt,nt,nt
CCN(CC)S(=O)(=O)c1ccc2oc(SCC3CN=C(c4ccc(OC)cc4)S3)nc2c1 (centres undefined),?,-66.8*,-29.6%,?,11.2µM*
COc1ccc(CC(=O)Nc2cccc(S(=O)(=O)N3CCCCCC3)c2)cc1OC,?,-83.1*,?,4.47µM*,?
CS(=O)(=O)c1cccc(NC(=O)C2CC2)c1,-10.9%,-33.0,-6.9%[46.1 µM],1.0%[46.1 µM],10.0%
COc1ccc(Nc2cc(C(=O)NCCCN3CCN(c4ccccc4F)CC3)c3ccccc3n2)c(OC)c1,-27.5%,-38.1,-29.7%[46.1 µM],-26.5%[46.1 µM],nt
COc1ccc(Nc2nc(NC(C)(C)C)nc(N3CCCC3)n2)c(OC)c1,?,-88.7*,5.17µM*,-20.9%,5.62µM*
COc1ccc(-c2cc(=O)n(-c3nc4ccccc4[nH]3)[nH]2)cc1,12.3%,-89.7*,?,?,?
Cc1nnc(Sc2cc(NCCO)c([N+](=O)[O-])c3nonc23)s1,?,-9.6,?,?,?
CCOc1ccccc1C(=O)N1CCCCC1CCN1CCOCC1 (centres undefined),-2.5%,-36.6,10.8%[46.1 µM],14.8%[46.1 µM],nt
Cc1ccc(C2(C(=O)N3CCC(n4nc(-c5ccccc5)oc4=O)CC3)CC2)cc1,?,-19.4,nt,nt,?
O=C(O)c1ccccc1-c1nc2ccccc2[nH]1,28.1%,-26.5,?,9.6%,10.8%
FC(F)(F)c1cnc(Sc2ncn[nH]2)c(Cl)c1,1.0%,-36.9,-1.1%[46.1 µM],10.3%[46.1 µM],0.6%
CCc1ccc2[nH]c(=O)c(CN(CCCN3CCOCC3)C(=O)Nc3ccc(Cl)cc3)cc2c1,-19.6%,10.5,?,?,-8.8%
Cc1c(Cl)cccc1N1C(=O)CC(Sc2ccccc2N)C1=O (centres undefined),-10.4%,4.0,nt,nt,nt
COc1ccccc1CNC(=O)CCC1N=C2c3ccccc3N=C(SCc3ccc(Cl)cc3)N2C1=O (centres undefined),23.8%,-17.1,nt,2.4%[46.1 µM],nt
O=C(NCc1cccnc1)C1CCC(c2ccc(Cl)cc2)CC1 (centres undefined),?,?,?,-20.5%,7.94µM*
FC(F)Oc1ccc(NC(=S)Nn2cnnc2)cc1,-18.1%,73.0,nt,nt,5.01µM*
SMILES,FMDV antiviral,HCMV inh,Marburg entry inh,LASV entry inh,HCV inh
Clc1ccc(-c2n[nH]c3c2CCCC3)cc1,41.9%,-72.2*,0.2%[46.1 µM],16.1%,10µM*
CC(=O)c1nnn(-c2ccc(C)cc2Cl)c1C,-3.3%,-9.8,nt,?,nt
O=C(CSc1nc(=O)n2ccccc2n1)NCc1ccccc1,-8.6%,-16.8,-22.1%[46.1 µM],15.2%,4.6%
NC(=O)c1nsc(C(=O)N(c2ccccc2F)C(C(=O)NCc2ccc(F)cc2)c2ccc(O)cc2)c1N (centres undefined),-12.6%,-102.4*,?,?,3.55µM*
CCOC(=O)c1cnc(SCc2ccccc2)nc1N,nt,24.8,?,-4.8%,?
COc1ccc(/C=C/C(=O)c2cc(F)ccc2OC(=O)c2ccccc2C)cc1OC,25.1µM*,-85.9*,5.17µM*,?,-21.9%
CC(=O)NC(c1ccco1)c1cc(Cl)c2ccc(Cl)nc2c1O (centres undefined),0.0%,-28.7,nt,nt,nt
CC(C)c1cc(NCC2CCCO2)n2c(nc3ccccc32)c1C#N (centres undefined),?,-60.0*,?,?,?
CCN=C1S/C(=C\c2cn(CC)c3ccccc23)C(=O)N1CC,-12.2%,58.4,-13.2%[46.1 µM],?,?

# Bioassay records as filed in PubChem.
